Data on 14 compounds can be found in PubChem BioAssay.

Test [1] can be described thus: viability loss with induced miR-34 in A549 – imaging, A549 dox-inducible miR-34, nuclei and caspase counts, primary screen (AID 1347080;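 active means compounds whose cell count with miR-34 switched on is under 0.7 times the count with it off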). The settings on record: A549 miR-34 inducible, Hoechst nuclei count, 48 h.
The nature of test [2]: MELAS cybrid and Rieske KO viability enhancers – cell-based, MELAS cybrids, Rieske KO mouse fibroblasts, CellTiter-Glo, primary screen (AID 1508586).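 Further: z relative to plate mean and SD of compound and empty wells.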 The settings on record: low glucose. (In general: ATP-based viability assays read luminescence as a measure of living cells.)
Setting [3] is: stronger effect = lower value, cell number ratio, induced over uninduced.
The mark [4] stands for this setting: measured here: relative caspase fold change +Dox/-Dox.
Where [5] appears, read: measured here: total cells with miR-34 induction, stronger effect = lower value.
The mark [6] stands for this setting: measured here: total cells without miR-34 induction.
Where [7] appears, read: MELAS cybrid survival, CellTiter-Glo 48 h, stronger effect = higher value.
The mark [8] stands for this setting: Rieske KO mouse fibroblast survival, CellTiter-Glo 72 h.

Several values for one entry are separate records, joined by “and”; a condition that tells them apart may be missing. Identical values can stand only once. Activity calls are given as the source filed them.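 How the source made its calls, unless noted: active means mean z-score across replicates of 1.96 or higher in either the MELAS or the Rieske mutant cell line; inactive means the rest.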
Further: test concentration not given here.

`COC(=O)C=CC(=O)OC`: the fold change in test [1] (setting [3]) is 0.917 (inactive); in test [1] (setting [4]) it was 0.928. Further, the results for the cell count in test [1] (setting [5]) and in test [1] (setting [6]) were 10100 and 11000, respectively. In addition, the z-score in test [2] (setting [7]) is -0.336 (inactive); in test [2] (setting [8]) it was 0.844.

In the case of `CC(C)N(CCCNC(=O)Nc1ccc(C(C)(C)C)cc1)CC1OC(n2cc(Br)c3c(N)ncnc32)C(O)C1O` (centres undefined), the fold change in test [1] (setting [3]) was 0.844 (inactive); in test [1] (setting [4]), 1.16. The cell count was 7150 in test [1] (setting [5]) and 8480 in test [1] (setting [6]). In addition, the z-score in test [2] (setting [7]) is -0.128 (inactive); in test [2] (setting [8]) it was -0.178.

On to `CCN1CCN(C(=O)NC(C(=O)NC2C(=O)N3C(C(=O)O)=C(CSc4nnnn4C)CS[C@H]23)c2ccc(O)cc2)C(=O)C1=O` (some centres undefined), for which the fold change was 0.907 (inactive) in test [1] (setting [3]) and 0.724 in test [1] (setting [4]). Also, the results for the cell count in test [1] (setting [5]) and in test [1] (setting [6]) were 7730 and 8520, respectively. The z-score is 0.121 (inactive) in test [2] (setting [7]) and 0.0185 in test [2] (setting [8]).

In the case of `C[C@]1(C(=O)Nc2ccc(F)nc2)CCCN1c1nc(Nc2cc(C3CC3)[nH]n2)c2cccn2n1`, the fold change in test [1] (setting [3]) is 1.01 (inactive); in test [1] (setting [4]), 0.776. The cell count in test [1] (setting [5]) was determined as 2100; in test [1] (setting [6]) it was 2080. Further, the z-score in test [2] (setting [7]) is -0.348 (inactive); in test [2] (setting [8]), -2.24.

In the case of `CCNC(=O)Nc1ccc(-c2nc3c(c(N4CCOCC4C)n2)CCN(C2COC2)C3)cc1` (centres undefined), the fold change was 0.905 (inactive) in test [1] (setting [3]) and 0.555 in test [1] (setting [4]). The cell count turned out to be 2790 in test [1] (setting [5]) and 3080 in test [1] (setting [6]). Also, the z-score in test [2] (setting [7]) is 2.89 (active); in test [2] (setting [8]), -0.834.

In the case of `O=C(C=Cc1ccc(O)c(O)c1)OC1C[C@@](O)(C(=O)O)CC(O)C1O` (some centres undefined), the results for the fold change in test [1] (setting [3]) and in test [1] (setting [4]) were 0.936 (inactive) and 0.802, respectively. For the same compound, the cell count in test [1] (setting [5]) came to 8020; in test [1] (setting [6]), 8570. Besides, the z-score in test [2] (setting [7]) is -0.38 (inactive); in test [2] (setting [8]) it was -0.0852.

On to `Nc1ncn(C2CC(O)C(CO)O2)c(=O)n1` (centres undefined), for which the fold change in test [1] (setting [3]) is 0.936 (inactive); in test [1] (setting [4]), 0.727. Besides, the cell count in test [1] (setting [5]) is 7530; in test [1] (setting [6]), 8050. Further, the z-score in test [2] (setting [7]) is -0.461 (inactive); in test [2] (setting [8]) it was 0.644.

`C[C@]12CCC(O)CC1=CCC1C2CC[C@]2(C)C(n3cnc4ccccc43)=CCC12` (some centres undefined): the fold change is 0.927 (inactive) in test [1] (setting [3]) and 0.715 in test [1] (setting [4]). Also, the cell count was 7740 in test [1] (setting [5]) and 8340 in test [1] (setting [6]). Besides, the figures for the z-score in test [2] (setting [7]) and in test [2] (setting [8]) were -0.32 (inactive) and -0.165, respectively.

Consider `O=C1c2c(O)cccc2[C@H]([C@@H]2OC(CO)C(O)C(O)C2O)c2cc(CO)cc(O)c21` (some centres undefined), for which the values for the fold change in test [1] (setting [3]) and in test [1] (setting [4]) were 0.88 (inactive) and 0.843, respectively. For the same compound, the cell count in test [1] (setting [5]) amounted to 8560; in test [1] (setting [6]), 9720. Moreover, the figures for the z-score in test [2] (setting [7]) and in test [2] (setting [8]) were -0.344 (inactive) and -0.143, respectively.

Consider `CCOC(=O)C1=C(N)Oc2ccc(Br)cc2[C@H]1C(C#N)C(=O)OCC` (some centres undefined), for which the values for the fold change in test [1] (setting [3]) and in test [1] (setting [4]) were 0.989 (inactive) and 0.887, respectively. In addition, the cell count in test [1] (setting [5]) stood at 5900; in test [1] (setting [6]) it was 5960. Besides, the z-score in test [2] (setting [7]) is -0.334 (inactive); in test [2] (setting [8]) it was 0.811.

On to `N#CC(=C(N)Sc1ccc(N)cc1)c1ccccc1C(F)(F)F`, for which the fold change was 0.906 (inactive) in test [1] (setting [3]) and 0.881 in test [1] (setting [4]). Further, the cell count came out at 4690 in test [1] (setting [5]) and 5170 in test [1] (setting [6]). Also, the z-score is -0.31 (inactive) in test [2] (setting [7]) and 0.82 in test [2] (setting [8]).

As to `CC(=O)O[C@]1(C(C)=O)CC[C@H]2[C@@H]3C[C@H](C)C4=CC(=O)C=C[C@]4(C)[C@@]3(F)[C@H](O)C[C@@]21C`, the fold change in test [1] (setting [3]) is 0.862 (inactive); in test [1] (setting [4]) it was 1.9. For the same compound, the cell count turned out to be 5370 in test [1] (setting [5]) and 6240 in test [1] (setting [6]). Further, the z-score in test [2] (setting [7]) is -0.0969 (inactive); in test [2] (setting [8]), -0.184.

In the case of `COc1ccc(C2CC(=O)c3c(O)cc(OC4OC(COC5OC(C)C(O)C(O)C5O)C(O)C(O)C4O)cc3O2)cc1O` (centres undefined), the fold change in test [1] (setting [3]) is 0.944 (inactive) and 0.996 (inactive); in test [1] (setting [4]), 0.804 and 0.887. Besides, the cell count is 9100 and 9620 in test [1] (setting [5]); 9630 and 9660 in test [1] (setting [6]). The z-score was -0.317 (inactive) and -0.329 (inactive) in test [2] (setting [7]); 0.0192 and 0.287 in test [2] (setting [8]).

Consider `N=c1ccn2c(n1)OC1C(O)C(CO)OC12` (centres undefined), for which the fold change in test [1] (setting [3]) is 1.07 (inactive); in test [1] (setting [4]), 0.814. Moreover, the cell count worked out at 2350 in test [1] (setting [5]) and 2200 in test [1] (setting [6]). Further, the z-score in test [2] (setting [7]) was 0.074 (inactive); in test [2] (setting [8]), 0.000793.
